Rows were chosen to be rich in hits. Some 3.6% of all compounds tested hit in one or more screens of this group.
IkB signaling: suppresses IkB signaling in ABC-DLBCL reporter cells; AID 445; ABC-DLBCL IkBa-CBG/CBR dual luciferase ratio, 4 h; response scale: scaled: untreated 0%, proteasome inhibitor 100%; hit rate 0.04% among 110,000; Potency, µM (series often up to 57.1 µM); active means well fitted curve in the direction sought with a large enough effect in the signal ratio, not every such curve was filed as active; inconclusive means small, poorly fitted or top-dose-only effect, or a change in a side signal; the % refers to the signal ratio;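 further: the direction sought is a rising ratio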
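In this assay, an IκBα–CBG68 fusion accumulates when IKK-driven degradation is blocked; native CBR normalizes for cell number. OCI-Ly3 cells were treated 4 h with compound and doxycycline, then green and red light read after Chroma-Glo addition.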
CRE-bla Fsk: CRE-bla signaling modulation under forskolin stimulation | Potency, µM (highest dose often 38.2 µM), most hits filed as activators | hit rate 2.5% among 71,000 | CHO CRE-bla reporter (cAMP response element driving beta-lactamase), forskolin EC10, beta-lactamase ratio; active means well fitted activation curve with a large enough effect in the signal ratio, with a control signal flat, not every such curve was filed as active; inconclusive means small, poorly fitted or top-dose-only effect, or effect the other way, or a change in a side signal; the % refers to the signal ratio
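Reporter-gene assay: CHO cells with beta-lactamase behind cAMP responsive elements, co-treated with compound and EC10 NKH 477 for 3 hours at 37 degrees Celsius. Activity came from the 460/530 nm CCF4 emission ratio.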
Hsp90 Hop PPI: changes Hsp90-Hop TPR2A binding signal, up or down. AlphaScreen TPR2A-His6 binding biotin-Hsp90 C-terminal peptide. Potency, µM (doses to about 57 µM). hit rate 0.44% among 71,000; active means well fitted curve in either direction with a large enough effect; inconclusive means small, poorly fitted or top-dose-only effect, or another doubt
Tau fil binding: binds recombinant human tau filaments. P10636. recombinant tau filaments, thioflavin S fluorescence, 15 h; filaments grown with octadecylsulfate alongside compound. Potency, µM (titrated, usually from 57.1 µM). hit rate 2% among 71,000;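 further: actives lower thioflavin S fluorescence by blocking filaments or displacing dye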
Target sequence (P10636 whole entry, looked up): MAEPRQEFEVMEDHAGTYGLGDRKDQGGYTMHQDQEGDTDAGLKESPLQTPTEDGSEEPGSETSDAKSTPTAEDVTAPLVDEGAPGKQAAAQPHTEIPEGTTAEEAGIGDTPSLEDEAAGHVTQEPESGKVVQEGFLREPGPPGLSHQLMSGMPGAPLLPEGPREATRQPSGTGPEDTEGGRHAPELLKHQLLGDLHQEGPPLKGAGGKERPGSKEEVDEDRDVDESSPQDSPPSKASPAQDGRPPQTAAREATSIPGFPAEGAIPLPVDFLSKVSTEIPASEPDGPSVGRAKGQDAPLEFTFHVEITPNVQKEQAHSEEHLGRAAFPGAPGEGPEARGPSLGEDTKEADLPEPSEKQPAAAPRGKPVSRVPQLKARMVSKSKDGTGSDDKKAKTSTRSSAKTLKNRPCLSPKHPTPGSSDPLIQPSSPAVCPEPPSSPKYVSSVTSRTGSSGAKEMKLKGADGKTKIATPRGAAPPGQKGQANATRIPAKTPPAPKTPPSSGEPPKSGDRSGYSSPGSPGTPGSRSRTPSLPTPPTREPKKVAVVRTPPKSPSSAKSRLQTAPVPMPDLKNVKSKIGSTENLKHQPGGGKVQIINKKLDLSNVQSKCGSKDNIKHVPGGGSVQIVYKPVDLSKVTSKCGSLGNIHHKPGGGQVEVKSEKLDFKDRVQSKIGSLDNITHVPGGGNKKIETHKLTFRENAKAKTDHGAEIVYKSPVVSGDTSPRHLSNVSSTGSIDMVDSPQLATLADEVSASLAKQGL
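Recombinant tau protein (human, 1 uM final) plus 30 uM ODS in HEPES pH 7.4 with NaCl, DTT and thioflavine S. Compound present from the start; fluorescence at 510 nm after 15 h, 37 C.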
ALOX15 inhib: blocks human 15-lipoxygenase activity. Potency, µM (highest dose often 57.1 µM), hits mostly inhibitors. hit rate 1.4% among 74,000. purified 15hLO-1, xylenol orange hydroperoxide absorbance. P16050; further: nearly all actives have a fitted effect of over 55% in size
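40 nM 15hLO-1 + cpd, 15 min RT; start w/ 50 uM AA (final), 6 min RT; stop/detect w/ 200 uM XO + 300 uM Fe(II) in 50 mM H2SO4, 30 min; A573/A405. Buffer 25 mM Hepes pH 7.5, 0.01% Triton X-100. No-enzyme wells as negative control.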
Hits are given with their value; - = inactive; ? = inconclusive; . = no result given; ! = not active in a repeat; [ ] = remark or other dose. Unless noted, the call rests on the fitted dose curve; in most records, active means well fitted curve in the direction sought with a large enough effect; inconclusive means small, poorly fitted or top-dose-only effect, or another doubt; inactive means no such curve, though single readings can be large; an effect the other way counts as inactive or inconclusive.

SMILES	IkB signaling	CRE-bla Fsk	Hsp90 Hop PPI	Tau fil binding	ALOX15 inhib
CCOC(=O)c1c(NC(=O)CSc2nnc(-c3cccnc3)n2Cc2ccco2)sc(C)c1C	?	4µM	-	-	-
COc1ccc(-n2nc3cc(C)c(N)c(Br)c3n2)cc1	?	?	-	20µM	15.8µM
COCCNC(=O)c1cnc2sc(N3CCC(C)CC3)nn2c1=O	-	.	.	.	.
COc1cccc(-c2nc(CS(=O)(=O)CC(=O)Nc3ccc(C)c(Cl)c3)c(C)o2)c1	-	.	.	.	.
O=C(CSc1ccc(Cl)cc1)c1ccco1	?	?	-	?	16µM
Nc1nc2sc3c(c2cc1C(=O)N1CCOCC1)CCCC3	-	?	-[11 µM]	-[11.4 µM]	3.2µM
Cc1ccc(-c2nsc(NC(=O)c3oc4cc(C)c(Cl)cc4c3C)n2)cc1	-	.	.	.	.
N#C/C(=C\c1ccc(O)c(O)c1)C(=O)NCCCCc1ccccc1	?	?	-	?	1.6µM
C[C@@H]1C(=O)N(C)C(=O)c2nc[nH]c21	-	-	-	-	-
CCc1ccc(C2CC(c3ccccc3Cl)Nc3nc(N)nn32)cc1 (stereo unspecified)	-	-	-	20µM	-
CC[C@@]1(O)C(=O)COc2c1cc1n(c2=O)Cc2c-1nc1cccc(C(C)C)c1c2[Si](C)(C)C	.	13µM	-	-	.
COc1ccc(-n2nc3ccccc3n2)cc1	-	-	-	-	-
N#C/C(=C\c1ccc(O)c(O)c1)C(=O)NCCc1ccccc1	-	?	?	-	6.3µM
COc1ccc(-c2nc3cnccn3c2Nc2ccc3c(c2)OCO3)cc1	-	?	?	-	-
Cc1cnc(CNc2cc(-c3ccc(C(=O)N(C)C)cc3)ncn2)cn1	-[11.4 µM]	-	-	-	?
Cc1c(NC(=O)c2ccc(Cl)cc2)cc(C(C)C)c(O)c1S(=O)(=O)c1ccccc1	-	.	.	.	.
O=c1cc(-c2cc(O)c(O)c(O)c2)oc2cc(O)cc(O)c12	.	.	.	.	2.5µM
CCOc1ccc(C2C(C(=O)Nc3ccccc3C)=C(C)Nc3nnnn32)cc1 (stereo unspecified)	-	.	.	.	.
CCCSC1=N/C(=C\C=C\c2ccco2)C(=O)S1	-	-	-	2µM	2.51µM
Cn1c(=O)c(C(=O)CN2CCCc3ccccc32)c(N)n(Cc2ccccc2)c1=O	?	-	?	25.1µM	?
COc1ccc(-c2cn3cccnc3n2)cc1NC(=O)c1ccc(Br)o1	-	2.51µM	-	-	-
CCCNC(=O)Cc1cc(=O)[nH]c(=O)[nH]1	-	2µM	-	-	-
CCOc1ccc(C2c3c(oc4cc(C)c(C)cc4c3=O)C(=O)N2CCCN2CCOCC2)cc1 (stereo unspecified)	-	-	-	15.8µM	-
S=C(S)O[C@@H]1C[C@@H]2C[C@H]1[C@@H]1CCC[C@H]21	?	?	-	?	25.1µM!
CCNc1ncc2nc(-c3cn(C)c4ccccc34)c(=O)n(C)c2n1	-[11.4 µM]	?	-	-	?
SMILES	IkB signaling	CRE-bla Fsk	Hsp90 Hop PPI	Tau fil binding	ALOX15 inhib
Cc1cc(C)c2ccc(C)[n+]([O-])c2c1O	-	?	-	-	-
O=c1c2ccccc2oc2nc(-c3ccco3)n(Cc3ccccc3)c(=O)c12	-	?	-	20µM	-
CN(C)c1ccc(C(=S)NCc2ccco2)cc1	-	-	-	-	25.1µM
Cc1ccc(-c2noc(-c3ccc(N4CCC(C)CC4)c([N+](=O)[O-])c3)n2)cc1	-	.	.	.	.
Cc1ccc(-c2cn3cccnc3n2)cc1NC(=O)c1ccc(Br)o1	-	?	-	-	-
CCOc1ccccc1NC(=O)CN(CCc1ccccc1)S(=O)(=O)c1ccc(C)cc1	-	.	.	.	.
Cc1cc(N)c2ccccc2[n+]1CCCCCCCCCC[n+]1c(C)cc(N)c2ccccc21	-	?	?	-	?
Cc1ccc(NC(=O)C2CC(=O)N(c3ccc(OC(C)C)cc3)C2)cc1 (stereo unspecified)	-	.	.	.	.
C=CCn1c(SCC(=O)c2ccc(O)c(O)c2)nnc1-c1ccccc1OC	?	?	-	-	?
COC(=O)c1cc(OC)c(OC)cc1NC(=O)c1ccccc1	-	0.4µM	-[11 µM]	-[11.4 µM]	-[11.4 µM]
NC(=O)c1cc2ccc(O)cc2oc1=Nc1ccccc1	?	?	-	-	-
COCCOC(=O)c1[nH]c2c(c1C)C(=O)CC(c1ccco1)C2 (stereo unspecified)	?	10µM	-	-	?
COc1ccccc1-c1c(C)c(C)nc(N)c1C#N	-	-	-	-	-
COc1cccc(Nc2ncc3nc(-c4ccc(Cl)cc4)c(=O)n(C[C@H]4CCCO4)c3n2)c1	-[11.4 µM]	?	-	-	-
NC(=O)c1cccc2c3c([nH]c12)CCCC3	-	-	?	-	3.2µM
Cc1sc2nc(CSc3nc4ccccc4c(=O)n3CCCN3CCOCC3)[nH]c(=O)c2c1C	-	2.51µM	-	-	-
C=CCn1c(=O)c2ccccc2n2c(SCc3nc(N)nc(Nc4ccccc4C)n3)nnc12	-	7.94µM	-	-	-
COC(=O)c1[nH]c2c(c1C)C(=O)CC(c1cccs1)C2 (stereo unspecified)	-	3.98µM	-	-	-
COC(=O)[C@@H]1CC[C@H](C)[C@@H](c2ccc(C)cc2)N1C(=O)c1ccc(/C=N\OC[C@@H](O)[C@H]2O[C@H]3OC(C)(C)O[C@H]3[C@@H]2O)cc1	.	.	.	.	-[11.4 µM]
COc1ccc(CNC(=O)C2CC(c3cccc(OC)c3)=NO2)cc1 (stereo unspecified)	-	?	-	-	-
COc1ccc(-n2c(=O)c3c4c(sc3n(Cc3ccccc3)c2=O)CCC4)c(OC)c1	-	.	.	.	.
N#Cc1c(N)nc2c(c1-c1cccnc1)CCCCC2	-	?	-[11 µM]	-[11.4 µM]	-[11.4 µM]
COc1ccc2c(c1)c1c(c(=O)n(-c3cccc(Cl)c3)c(=O)n1CC(=O)NCC1CCCO1)n2C (stereo unspecified)	-	.	.	.	.
CC(C)c1nn2c(=O)cc(COC(=O)c3cccs3)nc2s1	-	.	.	.	.
CCCCSc1ncnc2c1c(-c1ccccc1)cn2-c1cccc(F)c1	-	.	.	.	.
SMILES	IkB signaling	CRE-bla Fsk	Hsp90 Hop PPI	Tau fil binding	ALOX15 inhib
Cc1cc2oc3c(c(=O)c2cc1C)C(c1ccc(C(C)C)cc1)N(CCCN1CCOCC1)C3=O (stereo unspecified)	-	-	-	3.98µM	?
COc1ccc(Cl)c(N2CCN(CCCNC(=O)Nc3ccc(C)cc3)CC2)c1	?	-	-	15.8µM	-
Cc1cc2c(cc1NS(=O)(=O)c1cccc(C#N)c1)n(C)c(=O)c(=O)n2C	-	.	.	.	.
Cc1ccc(C23CC4CC(CC(NC(=O)N5CCN(C)CC5)(C4)C2)C3)cc1	-	-	-	15.8µM	-
CCOc1cc2[nH]c(=S)n(CCCOC)c(=O)c2cc1OCC	-	13µM	-	-	-
Cc1ccc(-c2noc(CN(C(=O)CCCCCN3C(=O)c4ccccc4C3=O)C(C)C)n2)cc1	?	-	-	?	?
Cc1cc(C)c2ccc(N)nc2c1O	5µM	?	-	-	-
CS(=O)(=O)N1CCC2(CC1)CN(C(=O)Nc1cccc(F)c1)C2	-[11.4 µM]	-	?	13µM	-
CCc1c2c(nc3cccc(C(C)C)c13)-c1cccc(=O)n1C2	.	13µM	-	-	.

Screening results from PubChem.
